Assay results from PubChem BioAssay (NCI).
Compounds without any hit were thinned out: in the full panel of roughly 79,000, 15% have a hit. Rule as the data show it: active = growth inhibition above about 70%; inactive = the rest.

Experiments:
[1] = NCI Yeast Anticancer Drug Screen. Data for the rad50 strain (AID 155);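 also: 0% = growth of vehicle-only cultures of the same strain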; conditions: S. cerevisiae rad50 strain growth inhibition; at 50.0 µM; stronger effect = higher value
Summary of the method: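 Genetically altered yeast (DNA repair pathway); compound treatment; growth inhibition vs vehicle ctrl.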

[2] = NCI Yeast Anticancer Drug Screen. Data for the mec2-1 strain (AID 157); conditions: S. cerevisiae mec2-1 strain, at 50.0 µM, stronger effect = higher value
Summary of the method: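 Each compound was tested on mec2-1 yeast, a strain altered in DNA damage repair or cell cycle control. Growth inhibition is reported relative to vehicle.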

[3] = NCI Yeast Anticancer Drug Screen. Data for the sgs1 mgt1 strain (AID 161);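 also: 0% = growth of cultures given vehicle only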; conditions: S. cerevisiae sgs1 mgt1 strain, at 50.0 µM, stronger effect = higher value
Summary of the method: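 Read-out: growth inhibition vs vehicle controls. Cells: mutant yeast strain deficient in DNA damage repair.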

[4] = NCI Yeast Anticancer Drug Screen. Data for the cln2 rad14 strain (AID 165);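 also: 0% = growth equal to vehicle treated cultures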; conditions: S. cerevisiae cln2 rad14 strain, at 50.0 µM, stronger effect = higher value
Summary of the method: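 Test compounds were added to cln2 rad14 yeast cultures; inhibition of growth was then determined by comparison with vehicle treatment.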

[5] = NCI Yeast Anticancer Drug Screen. Data for the bub3 strain (AID 167); conditions: S. cerevisiae bub3 mutant strain, at 50.0 µM, stronger effect = higher value
Summary of the method: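 Yeast carrying a defined mutation is treated with each compound, and growth is compared with that of vehicle-exposed cells to give inhibition.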

[6] = NCI Yeast Anticancer Drug Screen. Data for the mlh1 rad18 strain (AID 175); conditions: S. cerevisiae mlh1 rad18 strain growth inhibition; at 50.0 µM; stronger effect = higher value
Summary of the method: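 Inhibition values reflect reduced growth of mutant yeast versus vehicle-treated controls following compound exposure; the mutations affect DNA damage repair.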

Measured: growth inhibition

CC(=O)OC1C(O[C@H]2CC[C@]34O[C@]35CC[C@]3(C)C(C6(C)CC[C@@H](C(C)(C)O)O6)[C@@H](O)CC3(C)[C@@H]5CC(OC3OC(CO)C(O)C(O)C3O)C4C2(C)C)OCC(O)C1O (stereo partly specified)
inactive: [1] -8.4% | [2] -21.6% | [3] 2.7% | [4] 1.85% | [5] 0.7% | [6] 6.35%

C(=C/c1ccccn1)/c1ccccc1
inactive: [1] 39.4% | [2] 15.1% | [3] 21.3% | [4] 16.5% | [5] 14.6% | [6] 11.1%

CCCCCCNC(=O)/C(=C\c1ccc(Cl)cc1Cl)NC(=O)c1ccccc1
inactive: [1] -3.7% | [2] -17.8% | [3] -9.75% | [4] 33.1% | [5] -16.5% | [6] -9.6%

CC1=NN(C(=O)c2ccccc2O)C(=O)/C1=C/c1ccc(O)cc1
inactive: [1] 6.3% | [2] -16.1% | [3] -15.5% | [4] -5.65% | [5] -11.8% | [6] -27.6%

CC(O)C(C)(C)[N+](=O)[O-] (stereo unspecified)
inactive: [1] 0.45% | [2] -1.55% | [3] -7% | [4] -4.25% | [5] 2.8% | [6] 1.75%

CC1=Nc2c(C#N)ncn2N=C(C)C1
inactive: [1] 31.9% | [2] 0.25% | [3] 17.5% | [4] 41.4% | [5] 28.8% | [6] -19.1%

COc1ccc(CN2CCCN(Cc3ccc(OC)cc3OC)C2c2cccc(OC)c2O)c(OC)c1
inactive: [1] 20.6% | [2] 16.6% | [3] 12.6% | [4] 16% | [5] -6.5% | [6] 6.5%

CN1C(=O)CCSC1=S
inactive: [1] 3.55% | [2] -12.1% | [3] -4.7% | [4] -18.6% | [5] 14.4% | [6] -2.05%

COc1ccc(C(=O)N/N=C/c2ccccc2Cl)cc1
inactive: [1] 1% | [2] 0.45% | [3] 19.1% | [4] -10.6% | [5] 19.4% | [6] 18.4%

CNC(=O)OCCCCCCCCCCOC(=O)NC
inactive: [1] 2.8% | [2] -0.1% | [3] 6.2% | [4] -23.7% | [5] -17.9% | [6] 4.65%

O=Cc1ccccc1Cl
inactive: [1] 28% | [2] 12.9% | [3] 16.8% | [4] -15.2% | [5] 10.9% | [6] 13.8%

O=C(NC1CCCCC1)N(C(=O)C(F)(F)F)C1CCCCC1
inactive: [1] 9.05% | [2] 3.6% | [3] -5.15% | [4] 9.8% | [5] -2.4% | [6] 14.7%

O=C1C(O)=C(c2ccccc2)C(=O)N1Cc1ccccc1
inactive: [1] 7.25% | [2] -4.7% | [3] 4.55% | [4] -39% | [5] 3.4% | [6] -6.6%

O=C1C2=C(Nc3cc([N+](=O)[O-])ccc3N2)OC1c1ccc(Cl)cc1Cl (stereo unspecified)
inactive: [1] -2.35% | [2] 23.4% | [3] 5.2% | [4] 10.7% | [5] -7% | [6] 13.2%

CCOP(=O)(OCC)c1nc(Cl)nc(Cl)c1SC(F)(F)F
inactive: [1] 33.3% | [2] 11.3% | [3] 14.5% | [4] 13.2% | [5] -4.4% | [6] 25.2%

CC1(C)CC(C)(OC(=O)c2ccccc2)N=N1 (stereo unspecified)
inactive: [1] 14.6% | [2] -11.1% | [3] 20.1% | [4] -16.4% | [5] 4.35% | [6] 11.1%

O=[N+]([O-])c1ccc(CCn2cnc3c(N(CCO)CCO)ncnc32)cc1
inactive: [1] -7.85% | [2] -0.9% | [3] 3.6% | [4] -54.3% | [5] 6.95% | [6] -14.3%

O=C1CCC23CC(C=CC=C12)n1c(=O)n(-c2ccccc2)c(=O)n13 (stereo unspecified)
inactive: [1] 13.2% | [2] -1.55% | [3] 4.1% | [4] 21.1% | [5] -14.7% | [6] 16.7%

CC(OP(=O)(O)O)C(N)C(=O)O (stereo unspecified)
inactive: [1] 0.4% | [2] -34% | [3] -44.9% | [4] -39.1% | [5] -19.9% | [6] -5.2%

O=C(NCCc1ccccc1)c1ccc(Cl)cc1
inactive: [1] 6.25% | [2] 9.8% | [3] 9.9% | [4] 10.8% | [5] 26% | [6] 1.5%

CN(C)CC(=O)c1c[nH]c(=O)[nH]c1=O
inactive: [1] 11.3% | [2] -49.1% | [3] -13.4% | [4] -63.2% | [5] -1.65% | [6] -8.55%
